In the supplement of paper PMC3545927:
The list shows a part of the results. No count for the full screen is at hand.

Target: furin, P09958
Assay: furin cleavage Z-score vs untreated control; higher = more cleavage, active = 3.5 or more, inactive = 1 or less, 8 variable residues between constant flanks
In short: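 Abundance of DNA freed from bead-bound 8-mer peptide–cDNA fusions by purified furin was measured as sequencing read counts after PCR adapter tagging. Cutting ran 7.5, 15 or 30 min in 0.01 ml of 50 mM HEPES pH 7.5 with CaCl2 and NaCl at 1:10 enzyme:substrate. The cleavage Z-score expresses these log counts against furin-free reactions after lowess adjustment and median absolute deviation scaling.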

furin, P09958, sequence (P09958 whole entry): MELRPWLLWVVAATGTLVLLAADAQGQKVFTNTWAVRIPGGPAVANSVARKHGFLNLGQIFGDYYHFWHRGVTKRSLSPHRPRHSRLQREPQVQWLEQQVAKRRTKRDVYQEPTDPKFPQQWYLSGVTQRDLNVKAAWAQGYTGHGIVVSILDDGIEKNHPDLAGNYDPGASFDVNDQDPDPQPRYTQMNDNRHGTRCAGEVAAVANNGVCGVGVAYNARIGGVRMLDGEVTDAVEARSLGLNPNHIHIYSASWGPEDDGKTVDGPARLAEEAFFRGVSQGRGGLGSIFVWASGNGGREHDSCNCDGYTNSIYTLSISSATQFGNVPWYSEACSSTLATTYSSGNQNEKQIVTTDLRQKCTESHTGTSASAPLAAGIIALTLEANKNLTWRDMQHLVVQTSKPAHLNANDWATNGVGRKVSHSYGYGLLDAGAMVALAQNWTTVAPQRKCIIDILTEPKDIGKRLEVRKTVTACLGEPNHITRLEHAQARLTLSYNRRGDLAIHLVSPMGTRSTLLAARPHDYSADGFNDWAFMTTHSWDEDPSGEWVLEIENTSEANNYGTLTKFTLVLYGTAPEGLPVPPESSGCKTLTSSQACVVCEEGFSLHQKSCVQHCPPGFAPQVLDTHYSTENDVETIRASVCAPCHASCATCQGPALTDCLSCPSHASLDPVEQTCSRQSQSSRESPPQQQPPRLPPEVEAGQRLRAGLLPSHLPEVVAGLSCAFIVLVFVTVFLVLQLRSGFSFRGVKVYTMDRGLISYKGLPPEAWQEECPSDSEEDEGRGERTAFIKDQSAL

Sequence	furin cleavage Z-score (7.5 min)	furin cleavage Z-score (15 min)	furin cleavage Z-score (30 min)
CATTPCSGSLAGNASASA [HC1925]	-0.297 (inactive)	-1.38 (inactive)	-1.27 (inactive)
CAMEEPSQHLAGNASASA [HC20]	-0.193 (inactive)	1.35	1.68
CAIHHRQKRSAGNASASA [FS-540]	12 (active)	10.4 (active)	9.65 (active)
CAELQRQKRSAGNASASA [FS-762]	10.3 (active)	11.5 (active)	9.23 (active)
CASLLKVPYFAGNASASA [HC613]	-0.873 (inactive)	0.367 (inactive)	-0.906 (inactive)
CAVASRNRRAAGNASASA [FS-147]	13.1 (active)	12.8 (active)	9.83 (active)
CAPARRNRRAAGNASASA [FS-837]	8.23 (active)	9.65 (active)	8.04 (active)
CAPGEINRVAAGNASASA [HC1610]	0.342 (inactive)	1.78	0.355 (inactive)
CAPARRSVLAAGNASASA [FS-1987]	-0.364 (inactive)	-0.766 (inactive)	-0.871 (inactive)
CALTTTQWQVAGNASASA [HC494]	0.00411 (inactive)	-0.467 (inactive)	0.941 (inactive)
CACEIYGACYAGNASASA [HC1593]	-1.5 (inactive)	-1.53 (inactive)	-2.18 (inactive)
CAPISRPRRRAGNASASA [FS-1648]	7.6 (active)	8.41 (active)	6.07 (active)
CAPISYLKGSAGNASASA [HC739]	0.299 (inactive)	-0.469 (inactive)	-0.42 (inactive)
CALAARPRRRAGNASASA [FS-815]	4.52 (active)	6.47 (active)	5.7 (active)
CAGSPRPRRRAGNASASA [FS-436]	7.08 (active)	9.3 (active)	7.64 (active)
CAEVYTSTWVAGNASASA [HC2189]	0.0489 (inactive)	-1.01 (inactive)	-0.826 (inactive)
CAESEVPCHRAGNASASA [HC2457]	-0.0892 (inactive)	0.0197 (inactive)	0.878 (inactive)
CAMLECSQHLAGNASASA [HC1685]	-0.00687 (inactive)	-0.291 (inactive)	-0.319 (inactive)
CALPAILSPGAGNASASA [HC1102]	-0.355 (inactive)	-0.501 (inactive)	-0.653 (inactive)
CATTPNSGSWAGNASASA [HC58]	-0.658 (inactive)	-1.14 (inactive)	-1.83 (inactive)
CASADLVVRGAGNASASA [FS-89]	0.299 (inactive)	-0.542 (inactive)	-0.0754 (inactive)
CAMDARHKRGAGNASASA [FS-364]	6.41 (active)	8.49 (active)	7.7 (active)
CAMLRRTKRGAGNASASA [FS-691]	-0.133 (inactive)	-0.069 (inactive)	0.376 (inactive)
CAHFQRVKRGAGNASASA [FS-1335]	7.42 (active)	6.93 (active)	6.76 (active)
CAKYGRVKRGAGNASASA [FS-1354]	0.448 (inactive)	0.71 (inactive)	0.194 (inactive)
CASHLRVKRGAGNASASA [FS-1280]	7.98 (active)	7.64 (active)	6.42 (active)
CATTPCSWSWAGNASASA [HC1888]	-2.26 (inactive)	-1.57 (inactive)	0.135 (inactive)
CAWPAPQGSRAGNASASA [HC716]	1.18	-0.57 (inactive)	0.187 (inactive)
